From PubChem BioAssay AID1159580 (chemical genetic matrix, 2015)
Where “and” joins values, the source holds several entries; their conditions need not be identical. Equal values may be shown once. The whole screen tested about 5,500 compounds, of which about 2,000 (36%) were called active. About 18% were inconclusive and are not listed. No stated cut-off is given here; in the data, active means normalized growth mostly below about 0.91 (no sharp cut-off); inconclusive means no clear call, values can overlap the other calls; inactive means mostly above about 0.92. The list shows a part of the results.

Assay: chemical genetic growth profiling, strain panel (AID 1159580);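 further: tested at 20 µM; growth read once vehicle control cultures reached saturation at 30 °C; 1 = growth at the plate median or of vehicle wells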
Settings: S. cerevisiae deletion strains, growth OD

Measured: normalized growth

C[C@]12CCC3C(CC[C@H]4CC(=O)CC[C@]34C)C1CCC2=O (stereo partly specified)
inactive: locus YAL026C, strain drs2, stronger effect = lower value 0.949 | locus YAL030W, strain snc1, stronger effect = lower value 0.938 | locus YBL061C, strain skt5, stronger effect = lower value 0.987 | locus YBR023C, strain chs3, stronger effect = lower value 0.942 | locus YBR171W, strain sec66, stronger effect = lower value 1 | locus YBR229C, strain ROT2, stronger effect = lower value 0.964 | locus YBR231C, strain swc5, stronger effect = lower value 0.999 | locus YBR279W, strain paf1, stronger effect = lower value 0.983 | locus YCL016C, strain dcc1, stronger effect = lower value 0.94 | locus YCL029C, strain bik1, stronger effect = lower value 0.948 | locus YCL069W, strain vba3, stronger effect = lower value 0.979 | locus YCR088W, strain abp1, stronger effect = lower value 1.03 | locus YDL005C, strain med2, stronger effect = lower value 1.03 | locus YDL040C, strain nat1, stronger effect = lower value 1.03 | locus YDL074C, strain BRE1, stronger effect = lower value 0.795 | locus YDL101C, strain DUN1, stronger effect = lower value 0.978 | locus YDL185W, strain tfp1, stronger effect = lower value 0.932 | locus YDR001C, strain nth1, stronger effect = lower value 1.03 | locus YDR069C, strain doa4, stronger effect = lower value 0.942 | locus YDR101C, strain arx1, stronger effect = lower value 0.947 | locus YDR150W, strain NUM1, stronger effect = lower value 1.01 | locus YDR297W, strain sur2, stronger effect = lower value 0.939 | locus YDR334W, strain swr1, stronger effect = lower value 1.05 | locus YDR335W, strain msn5, stronger effect = lower value 0.932 | locus YEL037C, strain rad23, stronger effect = lower value 1.01 | locus YEL061C, strain CIN8 (second series), stronger effect = lower value 1.01 | locus YEL061C, strain CIN8, stronger effect = lower value 0.994 | locus YER015W, strain faa2, stronger effect = lower value 0.985 | locus YER016W, strain bim1, stronger effect = lower value 0.998 | locus YER110C, stronger effect = lower value 0.958 | locus YER111C, strain swi4, stronger effect = lower value 0.998 | locus YER155C, strain BEM2, stronger effect = lower value 1.04 | locus YER167W, strain BCK2, stronger effect = lower value 0.966 | locus YFR010W, strain ubp6, stronger effect = lower value 0.973 | locus YGL078C, strain dbp3, stronger effect = lower value 0.943 | locus YGL086W, strain mad1, stronger effect = lower value 0.971 | locus YGL167C, strain pmr1, stronger effect = lower value 1.02 | locus YGL227W, strain vid30, stronger effect = lower value 1.08 | locus YGL248W, strain PDE1, stronger effect = lower value 0.912 | locus YGL253W, strain hxk2, stronger effect = lower value 0.92 | locus YHR013C, strain ard1, stronger effect = lower value 0.978 | locus YHR027C, strain rpn1, stronger effect = lower value 0.985 | locus YHR030C, strain SLT2, stronger effect = lower value 0.974 and 0.898 | locus YHR079C, strain IRE1 (second series), stronger effect = lower value 0.991 | locus YHR079C, strain IRE1, stronger effect = lower value 0.901 | locus YHR094C, strain hxt1, stronger effect = lower value 0.997 | locus YHR129C, strain ARP1, stronger effect = lower value 0.96 | locus YHR200W, strain rpn10, stronger effect = lower value 0.928 | locus YIL073C, strain SPO22, stronger effect = lower value 0.782 | locus YIL125W, strain kgd1, stronger effect = lower value 0.989 | locus YIR030C, strain dcg1, stronger effect = lower value 0.976 | locus YJL092W, strain hpr5, stronger effect = lower value 0.978 | locus YJL115W, strain asf1, stronger effect = lower value 1.01 | locus YJL134W, strain LCB3, stronger effect = lower value 1.01 | locus YJL154C, strain vps35, stronger effect = lower value 1.03 | locus YJL168C, strain set2, stronger effect = lower value 1 | locus YJL187C, strain SWE1 (second series), stronger effect = lower value 0.92 | locus YJR043C, strain POL32, stronger effect = lower value 0.883
0.743 (active) and 0.898 (inactive): locus YJL095W, strain BCK1, stronger effect = lower value
active: locus YAL021C, strain ccr4, stronger effect = lower value 0.737 | locus YBR009C, strain hhf1, stronger effect = lower value 0.79 | locus YBR021W, strain FUR4, stronger effect = lower value 0.781 | locus YCL011C, strain gbp2, stronger effect = lower value 0.86 | locus YDL035C, strain GPR1, stronger effect = lower value 0.787 | locus YDL192W, strain arf1, stronger effect = lower value 0.866 | locus YDR137W, strain rgp1, stronger effect = lower value 0.549 | locus YDR159W, strain sac3, stronger effect = lower value 0.799 | locus YDR162C, strain NBP2, stronger effect = lower value 0.408 | locus YDR195W, strain ref2 1.28 [resistant] | locus YDR318W, strain mcm21, stronger effect = lower value 0.895 | locus YDR388W, stronger effect = lower value 0.86 | locus YDR392W, strain spt3, stronger effect = lower value 0.495 | locus YDR502C, strain sam2, stronger effect = lower value 0.835 | locus YEL003W, strain gim4, stronger effect = lower value 0.774 | locus YER155C, strain BEM2 (second series), stronger effect = lower value 0.753 | locus YGL173C, strain kem1, stronger effect = lower value 0.821 | locus YGL240W, strain doc1, stronger effect = lower value 0.768 | locus YGR135W, strain pre9, stronger effect = lower value 0.856 | locus YGR252W, strain gcn5, stronger effect = lower value 0.692 | locus YHR142W, strain chs7, stronger effect = lower value 0.803 | locus YIL066C, strain RNR3, stronger effect = lower value 0.795 | locus YJL095W, strain BCK1 (second series), stronger effect = lower value 0.632 | locus YJL129C, strain trk1, stronger effect = lower value 0.851 | locus YJL164C, strain tpk1, stronger effect = lower value 0.847 | locus YJL166W, strain qcr8, stronger effect = lower value 0.815 | locus YJL187C, strain SWE1, stronger effect = lower value 0.923
